A selection: hits, their analogues and other compounds. The true share with any hit is near 0.68%.
Rv3671c protease: Rv3671c serine protease inhibitors, primary screen, biochemical, fluorescence polarization, M. tuberculosis H37Rv; P9WHR9; inhibition, % at 5.96 µM; AID 2606, 2010; actives 0.048% (n = 320,000); in the data active = inhibition above about 38%;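 note: extracellular domain of Rv3671c used as enzyme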
Mtb UGM inh: M. tuberculosis UGM enzyme inhibitors, primary screen, biochemical, fluorescence polarization, single point. AID 504406, 2011. inhibition, % at 10 µM. actives 0.06% (n = 320,000). purified UGM, fluorescence polarization probe displacement; in the data active = inhibition above about 10%, passing the limit was not always enough; inconclusive = no clear call, values can overlap the other calls
Target sequence (P9WIQ1 whole entry, looked up): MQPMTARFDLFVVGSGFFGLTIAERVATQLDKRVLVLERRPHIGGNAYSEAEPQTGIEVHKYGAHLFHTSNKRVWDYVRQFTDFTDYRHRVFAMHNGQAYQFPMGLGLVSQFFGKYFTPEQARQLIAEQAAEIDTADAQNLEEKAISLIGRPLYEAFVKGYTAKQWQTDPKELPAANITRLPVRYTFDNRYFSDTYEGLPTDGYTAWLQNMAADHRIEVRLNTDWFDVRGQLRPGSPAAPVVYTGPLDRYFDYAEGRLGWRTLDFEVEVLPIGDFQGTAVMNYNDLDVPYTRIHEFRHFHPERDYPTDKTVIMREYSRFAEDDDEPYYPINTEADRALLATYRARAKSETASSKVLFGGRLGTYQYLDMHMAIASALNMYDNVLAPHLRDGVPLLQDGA
Mtb hypoxia inh: PubChem AID 1159583; M. tuberculosis hypoxia-regulated fluorescent reporter, fluorescence; fluorescence inhibition, % (no concentration beside the values); actives 0.1% (n = 300,000); in the data active = fluorescence inhibition mostly above about 23%, no sharp cut-off; inactive = mostly below about 17%
Mtb betalactam: beta-lactam sensitization of Mtb H37Rv, H37Rv | actives 0.27% (n = 330,000) | M. tuberculosis H37Rv growth with meropenem, percent inhibition | inhibition, % at 25 µM | AID 434955, 2010; call rule not given here;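 note: growth measured after seven days incubation then overnight dye step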
Sa ugtP lethal: growth inhibition of ugtP-null S. aureus, primary screen, RN4220 ugtP deletion, OD600; 16 h; growth inhibition, % (no concentration beside the values); actives 0.54% (n = 330,000); AID 1259309, 2017; in the data active = growth inhibition above about 68%
Sa RN4220 lethal: growth inhibition of S. aureus RN4220, primary screen, OD600. actives 0.33% (n = 330,000). 16 h. inhibition, % (test concentration not listed); in the data active = inhibition above about 85%
Of the large screens only hits and unclear results are named; the others gave an inactive call.

CSc1ccc(CN(C)CC(=O)Nc2ccc(C)cc2Br)cc1	Sa ugtP lethal 89.5
CC(=CC(=O)O)CC[C@@]1(C)C(C)CC[C@@]2(C)C(C)=CCCC12 (stereo not given in full)	none (no result: Rv3671c protease, Mtb UGM inh, Mtb betalactam)
CC(O)C1CNC(=O)C(=O)N1CCc1cccc(F)c1 (stereo not given)	none (no result: Rv3671c protease, Mtb UGM inh, Mtb betalactam)
N#CC(C#N)=C1C=CC=CN1/C(=C\c1ccco1)C(=O)c1ccc(Br)cc1	Sa ugtP lethal 98, Sa RN4220 lethal 99
COc1ccc(CNC(=O)COC(=O)c2cccn2C)cc1	none
CN1CCN(c2ccc([N+](=O)[O-])c3no[n+]([O-])c23)CC1	Sa ugtP lethal 98.1
Clc1ccc(COC(Cn2ccnc2)c2ccc(Cl)cc2Cl)cc1 (stereo not given)	none (no result: Mtb hypoxia inh, Sa ugtP lethal, Sa RN4220 lethal)
COc1ccccc1CN1C2CCCC1CC(NC(=O)C=Cc1ccccc1)C2 (stereo not given)	none (no result: Rv3671c protease, Mtb UGM inh, Mtb betalactam)
CCCOc1cccc(C2C(C(=O)c3cc4ccccc4o3)=C(O)C(=O)N2c2cc(C)on2)c1 (stereo not given)	Sa ugtP lethal 99.8, Sa RN4220 lethal 100.4
COCC1=C(C(=O)OC(C)OC(=O)OC(C)C)N2C(=O)C(NC(=O)C(=NOC)c3csc(N)n3)C2SC1 (stereo not given)	none (no result: Rv3671c protease, Mtb UGM inh, Mtb betalactam)
COc1ccccc1-c1cc(C(F)(F)F)nc(N2CCCC2)n1	Sa ugtP lethal 86.0
Cc1ccc(-c2nnc(-c3ccccc3)c(-c3ccccc3)n2)cc1	Sa ugtP lethal 92
CCc1nnc(NS(=O)(=O)c2ccc(NC(=S)NC(=O)c3ccccc3)cc2)s1	none
COc1ccc2cc(C3=CC(=O)CC(c4ccc5c(c4)OCO5)C3)ccc2c1 (stereo not given)	none (no result: Rv3671c protease, Mtb UGM inh, Mtb betalactam)
CC[n+]1c(/C=C2\Sc3ccccc3N2C)ccc2cccc(C)c21	Sa ugtP lethal 101, Sa RN4220 lethal 100 (not shown: Rv3671c protease, Mtb UGM inh, Mtb hypoxia inh, Mtb betalactam)
Cc1ccc(C(=O)c2c(C)oc3c2C(=O)C(=O)c2ccccc2-3)cc1	Sa ugtP lethal 93.2, Sa RN4220 lethal 108.6 (no result: Mtb hypoxia inh)
COC(=O)[C@@]12CCCN1C(c1ccc(-c3ccccc3)c(OC)c1)C1C(=O)N(C)C(=O)C12 (stereo not given in full)	none (no result: Rv3671c protease, Mtb UGM inh, Mtb betalactam)
CC1CN(S(=O)(=O)c2ccc(C(=O)Nc3nnc(-c4ccc5c(c4)CCCC5)o3)cc2)CC(C)O1 (stereo not given)	Sa ugtP lethal 99, Sa RN4220 lethal 99
C#CCOCCOCCOCCNc1nc(N2CCN(C(=O)C(CCCCN)n3cc(CCCC)nn3)CC2)nc(N2CCN(C(=O)C(C(C)O)n3cc(CCCCN)nn3)CC2)n1 (stereo not given)	none (no result: Rv3671c protease, Mtb UGM inh, Mtb betalactam)
CC(=O)Oc1c(C)c2c3c(c1OC(C)=O)[C@@H](C)CC[C@@H]3[C@@H](C)C[C@H]2C=C(C)C	Sa ugtP lethal 86.4
COc1ccc(C2CC(=O)C=C(C#CC(C)(C)C)C2)cc1 (stereo not given)	none (no result: Rv3671c protease, Mtb UGM inh, Mtb betalactam)
C#CCOCCOCCOCCNc1nc(OC)nc(N2CCN(C(=O)C(CCC(=O)O)n3cc(C(N)CO)nn3)CC2)n1 (stereo not given)	none (no result: Rv3671c protease, Mtb UGM inh, Mtb betalactam)
C#CCOCCOCCOCCNc1nc(N2CCN(C(=O)CCCCCCCCCCNC(=O)Cn3cc(CC(C)O)nn3)CC2)nc(N2CCN(C(=O)CCCCCCCCCCNC(=O)C(CO)n3cc(CCCSC)nn3)CC2)n1 (stereo not given)	none (no result: Rv3671c protease, Mtb UGM inh, Mtb betalactam)
CC(C)C(C(=O)N1CCN(C(=O)OC(C)(C)C)CC1)n1cc(-c2cn(C(C)C(=O)N3CCN(C(=O)OC(C)(C)C)CC3)nn2)nn1 (stereo not given)	none (no result: Rv3671c protease, Mtb UGM inh, Mtb betalactam)
CCn1nc(-c2ccccc2)nc2c(=O)n(C)c(=O)nc1-2	Sa ugtP lethal 100, Sa RN4220 lethal 95
Cn1c(-c2ccccc2)cc2c3no[n+]([O-])c3ccc21	Mtb hypoxia inh 47.5
O=C(NC(=S)Nc1ccc(S(=O)(=O)Nc2nccs2)cc1)c1cccnc1	none (no result: Mtb hypoxia inh, Sa ugtP lethal, Sa RN4220 lethal)
Cc1[nH]n(C(N)=S)c(=O)c1N=Nc1cccc(C(F)(F)F)c1	none
CC(=O)N1CCN(c2cc3c(cc2F)c(=O)c(C(=O)O)cn3C2CC2)CC1	Sa ugtP lethal 99.2, Sa RN4220 lethal 98.2 (not shown: Mtb hypoxia inh)
CC1=C(C(=O)O)N2C(=O)C(NC(=O)c3ccccc3Cl)C2SC1 (stereo not given)	Mtb betalactam inconclusive
CC(=NN=C(N)SC1CC(=O)N(c2ccc(Cl)c(Cl)c2)C1=O)c1cccs1 (stereo not given)	Sa ugtP lethal 98.8, Sa RN4220 lethal 100.3 (no result: Rv3671c protease, Mtb UGM inh, Mtb betalactam)
COc1ccc(C2C=CCN(S(=O)(=O)c3ccc4ccccc4c3)C(C)C(=O)N2Cc2ccc(F)cc2)cc1 (stereo not given)	none (no result: Rv3671c protease, Mtb UGM inh, Mtb betalactam)
NC(=O)C1(NC(=O)C2CC3(CC(c4cccc(NC(=O)C5CCC(=O)N5)c4)=NO3)CN2C(=O)Cc2ccc(Cl)cc2)CC1 (stereo not given)	none (no result: Rv3671c protease, Mtb UGM inh, Mtb betalactam)
C#CCOCCOCCOCCNc1nc(N2CCN(C(=O)C(CCCCN)n3cc(CN)nn3)CC2)nc(N2CCN(C(=O)C(CCC(=O)O)n3cc(C(N)CCCCN)nn3)CC2)n1 (stereo not given)	none (no result: Rv3671c protease, Mtb UGM inh, Mtb betalactam)
CCOC(=O)c1ccc2c(c1)n(CC)c(/C=C/N(C)c1ccccc1)[n+]2CC	none
Cc1nc2c(=O)n(C)c(=O)nc-2n(C)n1	none (no result: Mtb hypoxia inh)
CCCCCCCC(N)C(O)C(=O)N(C)C(CCS(C)=O)C(=O)NC(Cc1ccc(O)cc1)C(=O)NC(Cc1ccc(O)cc1)C(=O)O (stereo not given)	none (no result: Rv3671c protease, Mtb UGM inh, Mtb betalactam)
Cc1nnc(SCC2=C(C(=O)O)N3C(=O)C(NC(=O)C(C)n4nc(C(F)(F)F)cc4C)C3SC2)s1 (stereo not given)	Sa ugtP lethal 101, Sa RN4220 lethal 100 (not shown: Mtb hypoxia inh)
CCCC(=O)Nc1ccc(Cc2ccc(NC(=O)CCC)c(C(=O)O)c2)cc1C(=O)O	Mtb UGM inh 11.3
O=C1C=C(NCc2ccccc2)c2ccccc2C1=O	Sa ugtP lethal 91.5, Sa RN4220 lethal 92.0 (no result: Rv3671c protease, Mtb UGM inh, Mtb betalactam)
C=C(C)COc1ccc(-c2[nH]ncc2-c2ccccc2)c(O)c1	Sa ugtP lethal 84
Cc1ccc(NN=C2CS(=O)(=O)N(C)c3ccsc32)cc1	Sa RN4220 lethal 98.8 (no result: Rv3671c protease, Mtb UGM inh, Mtb betalactam)
CCCOc1ccc(C(=O)NC(=S)N2CCN(c3cc4c(cc3F)c(=O)c(C(=O)O)cn4CC)CC2)cc1	Sa ugtP lethal 96
CC(C)CC(CO)N1CCN(CCc2ccccc2)CCC1=O (stereo not given)	none (no result: Rv3671c protease, Mtb UGM inh, Mtb betalactam)
COc1cccc(C(=O)NC2C(=O)N3C(C(=O)O)=C(COC(C)=O)CSC23)c1 (stereo not given)	none (no result: Mtb hypoxia inh, Sa ugtP lethal, Sa RN4220 lethal)
COc1cc(C(=O)Nc2cc(S(=O)(=O)N3CCOCC3)ccc2N2CCOCC2)cc(OC)c1C	none (no result: Rv3671c protease, Mtb UGM inh, Mtb betalactam)
O=C(Nc1ccc(F)cc1)NC1(C(=O)NCc2ccc3c(c2)OCO3)CCCCC1	Sa ugtP lethal 99.9

Source: PubChem BioAssay
